High-throughput results deposited in PubChem BioAssay by The Scripps Research Institute Molecular Screening Center.
The list is not random: actives were taken first. Their share in the collection is about 3.4%.
MITF primary: MITF inhibitors, primary screen, biochemical, AlphaScreen, human; Microphthalmia-associated transcription factor (Homo sapiens), O75030; AlphaScreen MITF homodimerization, bead proximity signal; inhibition, % at 2.6 µM; 0.91% of 650,000 active; AID 1259374, 2018; in the data active = inhibition above about 50%;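 note: 0% = vehicle wells with protein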
FBW7 activator: FBW7 E3 ligase activators, primary screen, biochemical, AlphaScreen, human | 0.13% of 650,000 active | AID 1259310, 2017 | normalized activity (activation), % at 26.1 µM | F-box/WD repeat-containing protein 7 (Homo sapiens), Q969H0 | AlphaScreen FBW7–phospho-cyclin E peptide binding, activator screen; in the data active = normalized activity above about 1.9%;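 note: purified mutant Fbw7 with reduced substrate affinity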
Target sequence (Q969H0 whole entry, looked up): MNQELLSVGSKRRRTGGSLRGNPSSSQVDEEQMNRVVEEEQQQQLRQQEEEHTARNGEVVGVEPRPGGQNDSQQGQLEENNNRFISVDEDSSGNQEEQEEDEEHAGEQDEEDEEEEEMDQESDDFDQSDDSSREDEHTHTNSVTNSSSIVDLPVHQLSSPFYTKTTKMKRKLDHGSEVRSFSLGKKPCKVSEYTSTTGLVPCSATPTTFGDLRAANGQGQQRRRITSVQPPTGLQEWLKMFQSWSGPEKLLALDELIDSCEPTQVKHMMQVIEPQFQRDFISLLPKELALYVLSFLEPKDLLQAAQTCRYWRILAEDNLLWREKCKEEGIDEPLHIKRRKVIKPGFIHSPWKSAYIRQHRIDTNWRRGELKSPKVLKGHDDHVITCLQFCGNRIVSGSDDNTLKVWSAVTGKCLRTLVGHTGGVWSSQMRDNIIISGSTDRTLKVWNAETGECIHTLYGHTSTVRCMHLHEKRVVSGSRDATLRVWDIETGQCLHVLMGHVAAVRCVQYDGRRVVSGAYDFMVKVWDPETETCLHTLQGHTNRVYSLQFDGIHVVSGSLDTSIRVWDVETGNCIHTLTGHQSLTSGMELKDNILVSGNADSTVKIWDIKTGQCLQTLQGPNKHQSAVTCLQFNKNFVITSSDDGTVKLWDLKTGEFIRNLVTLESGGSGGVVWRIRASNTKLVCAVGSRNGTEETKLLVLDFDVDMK
GPR151 ag: activators of human GPR151, primary screen, cell-based, PathHunter beta-arrestin, luminescence; G-protein coupled receptor 151 (Homo sapiens), Q8TDV0; PathHunter beta-arrestin GPR151 cells; activation, % at 11.2 µM; 1% of 650,000 active; in the data active = activation above about 4.9%;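 note: 0% = median of compound wells and 100% = cells with positive control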
TEAD-YAP block: TEAD-YAP interaction inhibition, primary screen, TEAD-YAP interaction inhibitor project, luminescence, HEK-TIYL cells; TEAD-Gal4/YAP UAS-luciferase luminescence; AID 1259422, 2018; inhibition, % at 9.12 µM; 1.4% of 640,000 active; in the data active = inhibition above about 32%;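 note: 0% = median of test compound wells and 100% = reference inhibitor wells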
* = called active by the depositor.

SMILES | MITF primary | FBW7 activator | GPR151 ag | TEAD-YAP block
COc1ccc2cc3c(N)nn(C(=O)c4ccc(Br)o4)c3nc2c1 | 14 | 0 | 0 | 43*
COc1ccc(C(=O)C[n+]2cccc3cc(OC)ccc32)cc1 | -5 | 0 | 0 | 53*
CCOC(=O)C1(S(=O)(=O)c2ccc(OC)cc2)CCN(Cc2ccc(OC)cc2)CC1 | 8 | 0 | 1 | 3
Fc1ccc(-c2cc3c(nn2)Nc2ccccc2N3)cc1 | 5 | 0 | -5 | 86*
CCOC(=O)COc1ccc2c(C)c(-c3ccccc3)c(=O)oc2c1 | 2 | 0 | -2 | 0
CNC(=O)c1ccccc1Nc1cc(Nc2ccc(N3CCOCC3)cc2C)ncc1C(F)(F)F | 5 | 0 | 1 | 71*
CCOC(=O)c1c(C)nn(-c2ccc(C)cc2)c1C | -5 | 0 | -2 | -95
Cc1cnc(Nc2ccncn2)nc1NC1CCN(Cc2ccccc2)CC1 | -12 | 0 | -3 | 24
CC12COC3(C(=O)Nc4nc5ccccc5s4)CC1CCC32C (stereo not given) | -3 | 0 | 0 | 67*
COc1ccccc1CNC(=O)CSCc1ccccc1Cl | -5 | 0 | 4 | -34
Cc1[nH]n(-c2ccccc2)c(=O)c1C(N)=NC(=O)c1ccccc1 | -8 | 0 | 1 | 11
Cc1ccc(OCc2nc(SCC(=O)NC(=O)NCc3ccco3)n[nH]2)cc1 | 10 | 0 | 1 | 6
Cc1ccc(-c2ccccc2)n1-c1ccc(O)c(C(=O)O)c1 | 78* | 0 | -1 | 0
COc1ccc(C(=O)Nn2c(SCC(=O)NCc3ccco3)nc3ccccc3c2=O)cc1 | -10 | 0 | 0 | 75*
NN1C(=O)/C(=C\c2ccco2)SC1=S | 75* | 0 | -1 | 2
CCOC(=O)CC(NC(=O)Cc1ccccc1)c1ccccc1Cl (stereo not given) | -1 | 0 | -1 | -1
CCc1cc2cc3c(cc2nc1SCC(=O)NC(C)(C)C)OCO3 | 13 | 0 | 2 | 38*
Cc1ccc(F)cc1NC(=O)Cn1c(=O)n(Cc2ccc(F)cc2)c(=O)c2nccnc21 | 6 | 0 | 1 | -2
COc1c(C)cc(S(=O)(=O)Nc2ccc3c(c2)N(C(=O)C2CC2)CC3)cc1C | 5 | 0 | 1 | 43*
CC(C)n1cnc2c(Nc3ccccc3)nc(NC3CCC(O)CC3)nc21 (stereo not given) | 3 | 0 | -8 | 68*
O=S(=O)(c1ccc2oc3ccccc3c2c1)N1CCCc2ccccc21 | -4 | 0 | -1 | 59*
CCN(CC)C(=O)C1=C(C)NC(=S)NC1c1ccc(Cl)cc1 (stereo not given) | 11 | 1 | 1 | 13
CCOC(=O)C1C(=O)CC(C)(O)C(C(=O)OCC)C1c1ccc(C)cc1 (stereo not given) | 8 | 0 | 0 | 13
COc1cccc2sc(Nc3nc(-c4ccncc4)cs3)nc12 | 11 | 2 | 0 | 45*
CCOc1ccc(NC(=O)c2c(NC(=O)CC)sc3c2CCC(C(C)(C)C)C3)cc1 (stereo not given) | 12 | 0 | 0 | 6
SMILES | MITF primary | FBW7 activator | GPR151 ag | TEAD-YAP block
CCc1ccc(OCCN2CCNCC2)cc1 | 9 | 0 | -1 | -4
Cn1cc(-c2ccc3cnc(Nc4ccccc4)cc3c2)cn1 | 17 | 1 | -1 | 36*
CCOC(=O)c1cccc(NC(=O)/C=C/c2ccccc2[N+](=O)[O-])c1 | 6 | 0 | 1 | 33*
O=C1OCc2cc(-n3nnn(C4CC(=O)C5OCC4O5)c3=S)ccc21 (stereo not given) | 7 | 0 | -1 | 9
COc1ccccc1N1CCN(Cc2cc(Br)c(O)c3ncccc23)CC1 | 43 | -1 | 0 | 81*
COc1ccc(CN(C)CCN(C)C)cc1OC | 16 | 0 | 0 | -7
N#Cc1cc2c(N)c(C(=O)Nc3ccccc3)sc2nc1N | 18 | 0 | 1 | -22
CCCCOc1ccc(-c2cnc(S(C)(=O)=O)nc2)cc1 | 0 | 0 | 2 | 46*
COc1ccc(-c2cc3nc(C)c(CCC(=O)O)c(C)n3n2)c(OC)c1 | -8 | 0 | 2 | 39*
CCCOC(=O)C1=C(C)NC(=O)NC1c1ccc(N(CC)CC)cc1 (stereo not given) | -1 | 0 | 0 | 7
COc1ccc(C(=O)n2nc(N)c3cc4cc(OC)ccc4nc32)cc1 | -2 | 0 | -1 | 44*
COc1ccc2nc(C)cc(Nc3ccc(O)cc3)c2c1 | 2 | 0 | -1 | 34*
COc1ccc(N2CCN(Cc3ccsc3)CC2)cc1 | 67* | 1 | -1 | -1
COc1ccc2nc3c(cc2c1)c(N)nn3C(=O)c1ccc(F)cc1 | 7 | 0 | 1 | 36*
COCCOC(=O)c1ccc(NC(=O)c2ccc(C(C)(C)C)cc2)cc1 | 1 | -1 | 0 | 46*
O=C(N/N=C/c1ccc([N+](=O)[O-])cc1)C(=O)N/N=C/c1ccc([N+](=O)[O-])cc1 | -14 | 0 | 4 | 4
O=C(Cc1ccccc1)Nc1nnc(C(F)(F)F)s1 | 14 | 0 | -1 | -4
Oc1ccc(C2=Nn3c(nnc3-c3ccccc3Cl)SC2)cc1O | 5 | 0 | -1 | 63*
O=C1CC(c2cccc(Cl)c2)Cc2nc(N3CCOCC3)ncc21 (stereo not given) | -4 | 0 | 0 | 0
COc1ccccc1C1C(C#N)=C(N)OC2=C1C(=O)CC(c1ccccc1)C2 (stereo not given) | 9 | 0 | 1 | -11
O=C(c1n[nH]c2c1CCC2)N1CCCCC1c1nc2ccccc2[nH]1 (stereo not given) | 5 | 0 | 2 | 3
Cc1ccc(C(=O)c2cc([N+](=O)[O-])ccc2N2CCOCC2)c(C)c1 | 15 | 0 | -1 | 62*
Cn1nc(CC(=O)Nc2cccc(O)c2)c2ccccc2c1=O | -7 | 0 | 1 | 5
Cc1cc(Nc2ccc(N3CCOCC3)cc2)nc(Nc2ccc(C(F)(F)F)cc2)n1 | 11 | 0 | 1 | 2
Cc1ccc(S(=O)(=O)NCc2ccccc2)cc1C | 8 | 0 | 2 | -2
COC(=O)c1nn(-c2ccc(C)c(C)c2)cc1O | -1 | 0 | -6 | 54*
OCCC1CN(Cc2cccc3cccnc23)CCN1Cc1ccc(F)cc1 (stereo not given) | 4 | 0 | -1 | -4
COC(=O)c1ccccc1NC(=O)CSc1nnc(NC2CCCCC2)s1 | 10 | 0 | 0 | 40*
CC(=O)Nc1ccc(N2C(=S)N=C(Nc3c(C)cccc3C)C23CCC(C(C)(C)C)CC3)cc1 (stereo not given) | 12 | 0 | 1 | 1
COc1ccccc1C(=O)N/C(=C\c1ccc([N+](=O)[O-])cc1)C(=O)Nc1ccc(Cl)cc1C | 1 | 0 | 2 | -6
